Screening results deposited in PubChem by National Center for Advancing Translational Sciences (NCATS).
HCV inhibitor: HCV inhibition; Potency, µM (series often up to 41.8 µM), without a hit: at the highest dose activity change, negative = inhibition, hits mostly inhibitors; 3.4% of 340,000 active; Huh7.5.1 HCVcc-Cre infection, luciferase reporter, 44 h; AID 651820; note: % is set by controls: 0 for no effect and ±100 for the full control effect
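After 44 h co-culture of compound, cells and HCVcc-Cre (~0.5 moi), substrate is added for 15 min at room temperature and luciferase measured over 15 sec. Cells were seeded at 1,000/well and pre-cultured 4 h.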
Pf growth 48h: P. falciparum growth inhibition at 48 hours (one generation). Potency, µM (highest dose often 28.7 µM), for the others: at the top dose activity change, negative = inhibition, actives largely listed as inhibitors. 5.9% of 310,000 active. P. falciparum luciferase growth in erythrocytes, 48 h; note: % is set by controls: 0 for no effect and ±100 for the full control effect
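A one-generation exposure of luciferase-tagged malaria parasites in RPMI 1640/Albumax erythrocyte culture, 37 C and 5% CO2. Inhibition is inferred from decreased luminescence after adding detection reagent.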
Pf growth 96h: P. falciparum growth inhibition at 96 hours; 6.9% of 320,000 active; P. falciparum luciferase reporter growth, 96 h; Potency, µM (titrated, usually from 28.7 µM), without a hit: at the top dose activity change, negative = inhibition, usual class: inhibitors; AID 504834; note: % is set by controls: 0 for no effect and ±100 for the full control effect
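Cell-based qHTS: luciferase-tagged P. falciparum in erythrocytes (2% hematocrit, 0.05% parasitemia final) incubated with compounds for 96 hours, 37 C, 5% CO2; luciferase detection reagent then added and luminescence measured.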
SARS PLpro yeast: SARS-CoV PLP inhibition in yeast; S. cerevisiae expressing SARS-CoV PLpro, growth rescue; Potency, µM (highest dose often 32.9 µM), for inactives: top-dose activity, positive = growth rescue, hits mostly activators; 0.19% of 330,000 active; calls by dose curve; note: 0% is about no effect; nearly all actives have a fitted effect of over 55% in size
AMA1-RON2 inh: inhibitors of Plasmodium falciparum AMA1-RON2 interaction. AID 720542. Potency, µM (doses to about 58.2 µM), without a hit: top-dose activity change, negative = inhibition, actives largely listed as inhibitors. 0.2% of 360,000 active. AlphaScreen AMA1-biotinylated RON2 peptide binding;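 note: 0% = vehicle wells and -100% = peptide control; nearly all actives have a fitted effect of over 45% in size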
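AMA1 (3D7) with his tag at 25 nM final met compounds first, then biotinylated RON2 peptide at 25 nM; detection used donor plus acceptor beads, 10 µg/mL apiece, read by AlphaScreen after 30 min at room temperature.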
NS1 function inh: inhibitors of influenza NS1 protein function. Potency, µM (top dose mostly 46.1 µM), for the others: top-dose activity, positive = more growth. 0.4% of 270,000 active; calls by dose curve; note: actives are rising curves; nearly all actives have a fitted effect of over 50% in size
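Compounds were scored for reversing the slow growth caused by influenza A NS1 in S. cerevisiae, measured by optical density at 600 nm. Assay medium contained 2% galactose at pH 6.0; NS1-free yeast of the same strain were the positive control.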
Active calls of the source: *; u = inconclusive; x = not tested or not shown; ! = not active in a repeat; [ ] = remark or other dose. A selection: hits, their analogues and other compounds. The true share with any hit is near 12%. Unless noted, calls come from the whole dose curve; as a rule, active = well fitted curve in the direction sought with a large enough effect; inconclusive = small, poorly fitted or top-dose-only effect, or another doubt; inactive = no such curve, though single readings can be large; an effect the other way counts as inactive or inconclusive. Potency is the fitted concentration of half-maximal effect.

SMILES	HCV inhibitor	Pf growth 48h	Pf growth 96h	SARS PLpro yeast	AMA1-RON2 inh	NS1 function inh
COC(=O)C1(Cc2cc(-c3ccc([N+](=O)[O-])cc3)no2)CCN(C(=O)OC(C)(C)C)CC1	u	u	u	0%	-5%	x
Cn1c(COc2ccccc2)nnc1SCC(=O)Nc1ccc(S(N)(=O)=O)cc1	8%	x	u	9%	4%	0%
CCOP(=O)(OCC)c1nc(-c2cccc3ccccc23)oc1NCCc1ccc(OC)cc1	0%	15µM*	u	-27%	35%	-28%
NNC(=O)c1ccc2[nH]c3c(c2c1)CCCC3	-18%	19%	-4%	4%	26%	x
CCOC(=O)N1CCC(NC(=O)CS(=O)(=O)Cc2nc(-c3cccc(Cl)c3)oc2C)CC1	u	14%	u	2%	-2%	-4%
Cc1cc(Nc2cc(Cl)cc(Cl)c2)nc(N)n1	u	1.9µM*	2.3µM*	-2%	-6%	-1%
COc1ccc(CCNC(=O)Cn2nnc(C(=O)Nc3cc(C)ccc3C)c2N)cc1OC	u	8%	u	-3%	-8%	13%
CC(NC(=O)c1ccc(S(=O)(=O)Nc2ccccc2Cl)cc1)c1ccncc1 (stereo unspecified)	3%	x	x	1%	-2%	x
Cc1cccn2c(=O)c3c(nc12)N1CCc2ccccc2C1C1(C3)C(=O)NC(=O)N(C)C1=O (stereo unspecified)	16%	13µM*	x	-6%	-7%	-2%
COCC1CCN(C(=O)c2ccc3nc(Cc4cccc(Cl)c4)oc3c2)CC1	x	x	x	x	0%	x
Cc1ccc(S(=O)(=O)NC(=O)c2cc(C)n(-c3ccc(N(C)C)cc3)c2C)cc1	7%	u	3.7µM*	-56%	-12%	14%
Cn1nc([N+](=O)[O-])nc1Sc1ccc(Cl)cc1	4%	u	-5%	19%	0%	4%
CCc1nc(SCc2cc(=O)[nH]c3ccccc23)c2c(C)c(C)sc2n1	24%	x	x	x	-20%	x
CC(OC(=O)C1CCN(c2ccc(C(F)(F)F)cn2)CC1)C(=O)Nc1ccc(S(N)(=O)=O)cc1 (stereo unspecified)	x	u	13µM*	-3%	8%	-18%
Cc1nc(-c2cccc(NC(=O)c3cccc(S(=O)(=O)N4CCCC4)c3)c2)cs1	10µM*	12µM*	u	1%	12%	x
Cc1cc(Nc2ccc(C(=O)O)cc2)nc(N)n1	1%	1%	22%	u	5%	3%
Cc1cccc(-c2nnc(SCC(=O)C(C)(C)C)n2C)c1	-4%	u	1%	-2%	-7%	1%
CN(C(=O)CCN1C(=O)/C(=C/c2ccccc2)SC1=S)C1CCS(=O)(=O)C1 (stereo unspecified)	4%	u	2.6µM*	0%	16%	3%
CCOc1cc(S(=O)(=O)N(CC)CC)c(OCC)cc1-n1cnnn1	-25%	1%	-2%	5%	16%	-5%
COC(=O)N1C(=O)[C@@](c2ccccc2)(C2CCCCC2)N1C(=O)OC	9%	39%	46%	-14%	0%	-18%
CCc1ccccc1NC(=O)C1(S(=O)(=O)c2ccc(C)cc2)CC1	2%	16%	89%	1%	7%	-25%
COC(=O)CCSCC(=O)N1N=C(c2ccc(Br)cc2)CC1c1cccc(OC)c1OC (stereo unspecified)	11%	u	u	-9%	u	x
COCCn1c(SCC(=O)Nc2ccccc2OC)nc2c([nH]c3ccccc32)c1=O	-23%	u	9.3µM*	2%	-11%	6%
CC(NC(=O)C(Cc1ccccc1)=NO)c1ccccc1 (stereo unspecified)	38%	x	x	x	23%	x
COC(=O)C[C@@H]1CC[C@H](NC(=O)c2cnccn2)[C@@H](CO)O1	x	x	x	x	1%	x
SMILES	HCV inhibitor	Pf growth 48h	Pf growth 96h	SARS PLpro yeast	AMA1-RON2 inh	NS1 function inh
CC12CC(NC(=O)N1c1ccc(C(=O)N3CCN(c4ccc(F)cc4)CC3)cc1)c1ccccc1O2 (stereo unspecified)	-12%	u	x	6%	0%	-5%
O=C(N/N=C/c1cn(-c2cccs2)nc1-c1ccccc1)c1ccc(O)cc1	u	0%	-22%	-27%	3%	16%
COc1ccc(CCNC(=O)CS(=O)Cc2nc(-c3cccs3)oc2C)cc1OC (stereo unspecified)	-38%	u	8.3µM*	-1%	3%	17%
CCN(Cc1nc2ccccc2c(=O)[nH]1)C(=O)c1cccc(NC(=O)c2cccs2)c1	u	u	u	3%	43%	x
Cn1c(SCC(=O)N2CCN(S(=O)(=O)c3ccc(Cl)cc3)CC2)nc2ccccc21	-8%	x	10µM*	-1%	-11%	1%
Brc1ccc(-c2nnc3sc(CN4CCc5ccccc5C4)cn23)cc1	3%	x	x	x	-5%	5%
COc1ccc(C[C@H]2CN3C(=NC[C@H]3Cc3ccccc3)N2CCNC(=O)c2ccc(C)c(Br)c2)cc1	-14%	5.2µM*	1.7µM*	-4%	-8%	4%
FC(F)(F)c1cccc(CN2CCCCCC2)c1	1%	0%	x	0%	-14%	14%
Cc1ccc(-c2ccc(/C=C3\SC(N4CCOCC4)=NC3=O)o2)cc1	13µM*	u	6%	-8%	5%	x
Cn1cc(C(=O)NC2CCCCC2)c(=O)c2cc(S(=O)(=O)N3CCOCC3)ccc21	13%	u	u	6%	-5%	0%
CCN1CCN(Cc2ccc(NC(=O)Nc3ccc(SC)cc3)cc2)CC1	u	1.7µM*	x	-1%	-2%	-6%
CN(C(=O)COC(=O)CNC(=O)c1ccc(C(C)(C)C)cc1)c1c(N)n(Cc2ccccc2)c(=O)[nH]c1=O	-6%	11%	4%	-8%	-6%	x
O=C(OCC#CCSc1nnc(-c2ccncc2)o1)c1cccs1	21%	-8%	12µM*	24%	-6%	-5%
COc1cccc(-c2csc(N3CCN(C(=O)Nc4ccc(Cl)cc4)CC3)n2)c1	11µM*	u	25%	-4%	-5%	-42%
CC[C@@H]1[C@H]2CCCC(=O)N3CC[C@@H](C[C@@H]1OC(=O)Nc1ccccc1)[C@@H]23	u	u	2.3µM*	-3%	4%	-1%
O=C(Nc1cccnc1)c1ccc([N+](=O)[O-])cc1Cl	2%	7%	69%	1%	1%	x
O=C(NCc1cccnc1)C1CCC(c2ccc(Cl)cc2)CC1 (stereo unspecified)	7.9µM*	u	u	-2%	4%	-9%
O=C1c2ccccc2C(=O)C1c1ccc(Br)cc1	5%	u	15µM*	-7%	13%	5%
